The values that follow come from PubChem BioAssay (Tox21).

Records with an inconclusive call do not appear. A call without a number means that no potency is given here. A number with no mark means an inactive call. The source made the active and inactive calls. Calls follow the shape of the dose curve; as a rule, active = well fitted cell-killing curve with a large enough effect in the repeat runs; inconclusive = weak or mixed curves, or effect the other way; inactive = flat fitted curve, though single readings scatter.
Potency is read from the fitted curve at half-maximal effect.

The test can be described thus: qHTS assay to identify small molecule agonists of the constitutive androstane receptor (CAR) signaling pathway - cell viability counter screen (AID 1224836). Also: nearly all actives have a fitted effect of over 45% in size. As to conditions: HepG2-CYP2B6-hCAR viability, CellTiter-Fluor, 23 h, PK11195 added to every well; series mostly up to 92.4 µM. From the text:
U.S. Tox21 Program National Center for Advancing Translational Sciences [NCATS] NIH Chemical Genomics Center [NCGC] U.S. Environmental Protection Agency [EPA] National Institutes of Environmental Health Sciences [NIEHS] National Toxicology Program [NTP] U.S. Food and Drug Administration [FDA] Tox21 Assay Overview: The constitutive androstane receptor (CAR) is a nuclear receptor which regulates multiple drug metabolizing enzymes (DMEs) and transporters. Activating CAR will generally increase the transcription and subsequent translation of CYP2B6 and CYP3A4. These two DMEs represent about 50% of the drug metabolizing potential in the body. […] Recently, there have also been studies performed indicating CARs role in energy metabolism and cancer therapy. Therefore, inducing CARs activity could have a potential effect on diabetes and cancer. Identifying environmental toxins and compounds which modulate CAR, through the use of the Tox21 10K compound collection, will be an important step in determining the toxicity and potential therapeutic effects these factors will have on the human body. To differentiate true CAR agonists from cytotoxic substances, the assay is multiplexed with a cell viability assay.
Tox21 Assay Protocol Summary: A double-stable (hCAR and CYP2B6-2.2kb) transfected cell line, derived from human hepatoma (HepG2) cells, was utilized for the duration of the quantitative high-throughput screens. The HepG2-CYP2B6-hCAR cells were dispensed at 2500 cells/4 uL/well in 1536-well white solid bottom plates using a Multidrop Combi. After the assay plates were incubated at 37 C/5% CO2 for 4 hrs, 23 nL of compounds at 15 concentrations (from 5-48 columns) or positive control (from 1 to 4 columns) were transferred to the assay plates using a Pintool station. One uL of PK11195 (final concentration = 0.75 uM) was added, using a Flying Reagent Dispenser, inside each well. After a 23 hr incubation period at 37 C/5% CO2, 1 uL of CellTiter-Fluor reagent was added into each well of the assay plates using a Flying Reagent Dispenser. The fluorescence intensity in the plates was then measured using a ViewLux plate reader.
Turning to `COc1cc(C(C)C)ccc1C`, the viability change, negative = cytotoxic is 2.67% [at 19 µM]. Take `CCC(C)(C)c1ccc(CC(C)CN2C[C@@H](C)O[C@@H](C)C2)cc1` (stereo not given in full): the Potency result was “inactive”. Consider `CCn1c2ccccc2c2ccccc21`, for which the Potency result is “inactive”. Consider `C/C(=C\c1ccc(C(=O)O)cc1)c1ccc2c(c1)C(C)(C)CCC2(C)C`, for which the Potency entry was “inactive”. On to `O=C1OC(=O)c2cc(-c3ccc4c(c3)C(=O)OC4=O)ccc21`, for which the Potency result is “inactive”. The same measure, in the same setting: with `CO[Si](OC)(c1ccccc1)c1ccccc1` the entry was “inactive”; with `CC(C)=CCC[C@H](C)CC=O`, “inactive”; with `CCN(CC)c1ccc2c(c1)Oc1cc(N(CC)CC)ccc1C21OC(=O)c2ccccc21`, 8.41 µM (active). On the same count and under the same terms, next, `COC(=O)c1ccc([N+](=O)[O-])cc1`: “inactive”. For the compound `CCCCCCCCSCc1cc(C)c(O)c(CSCCCCCCCC)c1`, the Potency entry is “inactive”. On to `Nc1ccc(F)c([N+](=O)[O-])c1`, for which the Potency entry was “inactive”. For `N#Cc1nc(Cl)c(Cl)c(Cl)c1Cl`, the Potency is 43.3 µM (active). Regarding `CCCCCCCCCCCCCCCCCCNC(=O)OC1CCN(C(=O)OC[C@H](COC(=O)N(Cc2cccc[n+]2CC)C(=O)c2ccccc2OC)OC)CC1`, the Potency entry was “inactive”. On to `NC(=O)C1CO1` (stereo not given), for which the Potency result was “inactive”. Consider `C=C[Si](C)(C)Cl`, for which the viability change, negative = cytotoxic was -0.0044% [at 8.39 µM]. `O=C(Nc1ccc([N+](=O)[O-])cc1)Nc1ccc([N+](=O)[O-])cc1` (tested in a mixture with another compound): the Potency result is “inactive”. Turning to `Cc1ccc(N=Nc2c(O)ccc3ccccc23)c(C)c1`, the Potency result is “inactive”.

In the case of `Cc1cccc2c1ccc1ccccc12`, the Potency entry was “inactive”. On to `CC(C=O)c1ccccc1` (stereo not given), for which the Potency result was “inactive”. In the case of `S=C1NC=NC2N=CNC12` (stereo not given), the Potency entry is “inactive”. For `C=COCCCC`, the Potency result was “inactive”. Regarding `CC(O)(c1ccc(Cl)cc1)c1ccc(Cl)cc1`, the Potency result is “inactive”.

With `CC1(C)[C@H]2CC[C@]1(C)C(=O)C2`, the Potency result is “inactive”. For the compound `COc1c(Br)cc(Br)c(C)c1Br`, the Potency result is “inactive”.

Regarding `CCOC(=O)C1=NN(c2ccc(Cl)cc2Cl)C(C)(C(=O)OCC)C1` (stereo not given), the Potency entry was “inactive”. `CCCCCCCCCCCC(=O)Cl`: the Potency result is “inactive”. Regarding `CCCCCCCCCCCCN1CCCC1=O`, the Potency entry is “inactive”.

For the compound `CCC1(C)C(=O)N(Cl)C(=O)N1Cl` (stereo not given), the Potency entry is “inactive”. Consider `C=C1C(CCl)(CCl)C2(Cl)C(Cl)C(Cl)C1(Cl)C2(Cl)Cl` (stereo not given), for which the Potency result was “inactive”. For `C/C(=N\[Si](C)(C)C)O[Si](C)(C)C`, the Potency entry was “inactive”. As for `COc1cc2ncnc(Nc3cccc(Cl)c3)c2cc1OC`, the viability change, negative = cytotoxic is -10.2% [at 19 µM]. Take `O=C1CCC(=O)N1`: the Potency entry was “inactive”. On to `O=C1c2ccccc2C(=O)c2c(Cl)cccc21`, for which the Potency entry is “inactive”. Turning to `CCCCNc1ccc(NCCCC)c2c1C(=O)c1ccccc1C2=O`, the viability change, negative = cytotoxic is -17.5% [at 19 µM]. For `CCNc1nc(NC(C)(C)C)nc(OC)n1`, the Potency result is “inactive”. As to `NCc1ccco1`, the Potency result is “inactive”. Consider `C=CC(=O)OCC(Br)CBr` (stereo not given), for which the Potency result was “inactive”. For the compound `CN1CCN(CCCN2c3ccccc3Sc3ccc(C(F)(F)F)cc32)CC1`, the Potency result was “inactive”. Take `CCCOC(=O)c1ccc(O)cc1`: the Potency entry is “inactive”. With `O=C(CCN1CCC(c2ccccc2)C1)c1ccc2c(c1)OCCO2` (stereo not given), the Potency result is “inactive”.
